Vaccinia Venus = inhibitors of vaccinia virus (Venus reporter). Vaccinia virus Venus reporter expression, fluorescence. Potency, µM (series often up to 36.5 µM), for the others: at the highest dose activity change, negative = inhibition, usual class: inhibitors. 330,000 tested, 0.46% active. AID 720580; calls by dose curve; tested in A549 cells; further: potency means the concentration at half of the fitted maximal effect; on the % scale 0 is the no-effect control and ±100 the full control effect; nearly all actives have a fitted effect of over 30% in size
Vaccinia mCherry = vaccinia inhibition (mCherry reporter); 310,000 tested, 0.63% active; Potency, µM (series often up to 36.5 µM), without a hit: at the highest dose activity change, negative = inhibition, actives largely listed as inhibitors; Vaccinia virus mCherry reporter infection, fluorescence; calls by dose curve; tested in A549 cells; further: potency means the concentration at half of the fitted maximal effect; on the % scale 0 is the no-effect control and ±100 the full control effect; nearly all actives have a fitted effect of over 35% in size
CHX counter = counter-screen hit for Shiga toxin inhibitors, cycloheximide. cell reporter, cycloheximide protein synthesis inhibition counterscreen. 300,000 tested, 12% active. max response, %. AID 2314; in the data active means max response mostly above about 13%, no sharp cut-off; inactive means mostly below about 14%; further: read at 38.3 µM for the half of the compounds with a filed dose; 0% is about no effect
MARV entry inh = blocks Marburg virus binding to or entry into cells; Marburg virus pseudotyped entry inhibition, cell reporter; Potency, µM (titrated, usually from 37.8 µM), for the others: top-dose activity change, negative = inhibition, actives largely listed as inhibitors; 300,000 tested, 1.8% active; AID 540276; calls by dose curve; tested in HEK293 cells; further: potency means the concentration at half of the fitted maximal effect; on the % scale 0 is the no-effect control and ±100 the full control effect
Lassa entry inh = blocks Lassa virus binding to or entry into cells; Potency, µM (doses to about 37.9 µM), inactives show at the top dose activity change, negative = inhibition, hits mostly inhibitors; Lassa virus pseudotype entry inhibition, cell reporter; 300,000 tested, 1.2% active; AID 540256; calls by dose curve; tested in HEK293 cells; further: potency means the concentration at half of the fitted maximal effect; on the % scale 0 is the no-effect control and ±100 the full control effect; nearly all actives have a fitted effect of over 50% in size
Shiga inhibitor = Shiga toxin inhibition | inhibition, % at 38.7 µM | Vero cells, Shiga toxin protein synthesis inhibition reporter | AID 2315 | 290,000 tested, 9.2% active; in the data active means inhibition mostly above about 28%, no sharp cut-off; inactive means mostly below about 43%; further: 0% is about no effect
Starred values were filed as active, the others as inactive; i = inactive; ? = inconclusive; . = no result given; + = active, no number; [ ] = remark or other dose. Only a selection was taken, and hits are over-represented in it overall.

SMILES	Vaccinia Venus	Vaccinia mCherry	CHX counter	MARV entry inh	Lassa entry inh	Shiga inhibitor
O=C(NCc1cccnc1)C1CC(c2ccc(F)cc2)=NO1 (stereo not given)	.	.	1.6	17.6%	?	45.1
COc1cc(=O)n2c(c1C(=O)N(C)Cc1nccs1)CCN(Cc1c(F)ccc(F)c1F)CC2	-2.1%	-8.2%	.	.	.	.
Cn1cccc1CC(=O)NNC(=S)NC(=O)c1ccc(F)cc1	.	.	5.4	.	.	-3.1
CCC(=O)Nc1cc(C(=O)OCC(=O)c2ccccc2)ccc1C	-17.8%	-10.9%	53.1*	-14.5%	9.8%	+
CCN(CC(=O)Nc1cccc(C(C)=O)c1)S(=O)(=O)c1ccccc1	-14.5%	-0.8%	-1.7	-3.7%	-3.3%	3.4
O=C(NCc1cccnc1)c1cc(-c2cccs2)on1	.	.	59.5*	-2.0%	.	36.8*
CCC/C(=N\NC(=O)c1ccco1)c1ccc(Cl)s1	.	.	21.7*	.	.	19.4
C#CCOCCOCCOCCNc1nc(N2CCN(C(=O)[C@H](CCCCN)n3cc([C@@H](N)CC(C)C)nn3)CC2)nc(N2CCN(C(=O)[C@H](Cc3ccc(O)cc3)n3cc([C@@H](N)CC(C)C)nn3)CC2)n1	-5.4%	-18.5%	-1.1	.	.	-6.5
O=S(=O)(Nc1ccc2c(c1)OCCO2)c1cccs1	-18.3%	i	53.7*	10.8%	10.1%	82.9*
S=C(NCc1cccc(Cl)c1)NCc1ccco1	.	.	-3.6	.	.	0.6
Cc1ccc(NC(=O)Nc2cccs2)c(Cl)c1	?	?	56.8*	?	?	107.2*
CCc1ccc(NC(=O)CSc2nc3ccccc3nc2Cc2ccccc2OC)cc1	-15.4%	-19.1%	.	.	-3.8%[46.1 µM]	.
Nc1cc(C2CCCC2)nn1-c1ccccc1	-17.1%	.	45.8*	13.5%	18.9%	103.6*
OCC1(CCOc2ccccc2)CCN(CCCn2cccn2)CC1	2.8%	7.4%	-2.1	13.2%[46.1 µM]	15.8%	4.3
CCc1nnc2c(Nc3ccc(Br)c(C)c3)nc3ccccc3n12	0.1%	-7.7%	.	.	-1.6%[46.1 µM]	.
COc1cc(OC)cc(C(=O)Nc2ccc3nc4c(c(Nc5ccc(OC)c(OC)c5)c3c2)CCCC4)c1	?	?	.	2.51µM*	?	.
Nc1cc(-c2nc3ncccc3o2)ccc1Cl	-9.8%	-5.3%	59.0*	-4.5%	25.0%	60.3*
CCCCCCCCCCCCCCCCn1cc[n+](CC(C)=O)c1	.	.	-3.0	.	.	-9.8
COc1ccc2cc(CNCc3ccccc3Cl)c(N3CCCC(CO)C3)nc2c1 (stereo not given)	7.9%	-6.4%	.	.	.	.
O=C(c1ccc(F)cc1F)N1CCCC(c2nc(-c3ccc(F)cc3)no2)C1 (stereo not given)	-24.9%	i	16.9*	-28.9%[46.1 µM]	?	14.4
CC(=O)Nc1cccc(Oc2nc(C(F)(F)F)nc3ccccc23)c1	-6.4%	-16.4%	0.3	0.4%[46.1 µM]	24.2%[46.1 µM]	-3.8
O=C(NC1CC1)c1sc2cc([N+](=O)[O-])ccc2c1Cl	-11.2%	i	26.9*	-3.3%	3.5%	18.0
CN1CCN(CC(=O)Nc2ccc(Oc3ccccc3)cc2)CC1	.	.	5.7	?	-5.2%	-9.0
CNC(=O)CSc1nc2sccc2c(=O)n1-c1ccccc1	-9.3%	-18.2%	-6.0	-6.0%[46.1 µM]	13.9%	-9.5
Cc1ccc(Cn2c(CCNC(=O)c3cccc(C)c3)nc3ccccc32)cc1	-11.7%[7.34 µM]	-14.8%[7.34 µM]	-6.2	?	-1.5%[46.1 µM]	4.9
SMILES	Vaccinia Venus	Vaccinia mCherry	CHX counter	MARV entry inh	Lassa entry inh	Shiga inhibitor
Cc1ccnc(SCC(=O)c2ccc(Br)s2)n1	8.4%	i	35.8*	8.4%[46.1 µM]	?	36.7
CCc1ccc(C(C(=O)NCc2ccccc2)N(C(=O)c2csnn2)C2CC2)cc1 (stereo not given)	10.3%	?	9.7	-29.8%[46.1 µM]	-17.3%[46.1 µM]	14.6
CC1(C(=O)N/N=C/c2ccccc2)CC1(Cl)Cl (stereo not given)	-10.2%	i	25.6*	-24.9%	20.7%	.
CC(C)(CNc1ccc([N+](=O)[O-])cc1Cl)N1CCOCC1	17.6%	-12.8%	-6.1	-12.3%[46.1 µM]	2.5%[46.1 µM]	-5.6
CCC(=O)c1ccc(OCc2ccc(C(=O)OC)cc2)cc1	-11.0%	-1.2%	113.0*	10µM*	?	100.1*
CC(=O)c1ccc(NC(=O)Nc2ccc3c(c2)nc(C)n3C)cc1	-3.7%	-3.3%	34.1*	?	-0.5%	80.9*
O=C(CSc1nnc(COc2ccc(Cl)cc2)o1)N1CCCCC1	-18.1%	-21.2%	-4.4	-2.7%[46.1 µM]	.	3.2
O=C(NC1CCCC1)c1cn(C2CCCN(Cc3ccc4c(c3)OCCO4)C2)nn1 (stereo not given)	2.2%	1.0%	.	.	.	.
O=C(c1ccc2nc(-c3ccco3)c(-c3ccco3)nc2c1)N1CCC2(CC1)OCCO2	.	.	3.9	4.1%	-5.9%	31.7
Cc1ccc(C)c(NC(=O)C(=O)NCCc2csc3nc(-c4ccccc4C)nn23)c1	14.2%	11.5%	.	.	11.4%[46.1 µM]	.
O=C(Nc1cccs1)Nc1cccnc1Cl	2.1%	-17.7%	60.4*	-2.3%[46.1 µM]	-8.0%[46.1 µM]	58.9*
NC(=O)C1=C[C@H](C2CCCCC2)C[C@H](OCc2ccc(CO)cc2)O1	-1.8%	i	49.9*	.	.	63.2*
CCOC(=O)c1ccc(NC(=O)CSc2ccc(-c3cccnc3)nn2)cc1	-20.6%	-4.9%	16.4*	?	?	53.9
O=C(/C=C/c1c(F)cccc1Cl)N1CCc2ccccc2C1	-2.9%	-12.2%	14.1*	?	?	.
CN(c1ccccc1)c1nc(N)c([N+](=O)[O-])c(Nc2ccccc2F)n1	.	.	19.0*	.	.	10.9
Cc1occc1-c1nnc(SCC(=O)Nc2ccccc2)n1C(C)c1ccccc1 (stereo not given)	-13.5%	-26.1%	17.9	-21.9%	-17.0%	51.2
CN(CCc1ccccn1)Cc1ccc(Cl)cc1Cl	.	.	16.8*	8.6%	5.0%	59.6
Cc1onc(-c2ccccc2)c1C(=O)OCC(=O)Nc1ccccc1Cl	-15.1%	i	.	.	.	.
O=C(NN=C1CCCCCC1)c1cc2ccccc2cc1O	.	.	7.6	.	.	17.7
O=C(Nc1ccc(-c2nc3cc(NC(=O)c4cccs4)ccc3o2)cc1)c1cccs1	.	.	-0.4	8.2µM*	14.6µM*	-0.5
COc1cccc(-c2nc3ccccc3c(=O)o2)c1	.	.	19.3*	?	12.8%	25.4
CCN(CC)S(=O)(=O)c1cccc(C(=O)N/N=C(\C)c2cccs2)c1	-19.1%	i	31.3*	9.5%[46.1 µM]	?	74.4*
NC[C@@H]1O[C@H](C23CC4CC(CC(C4)C2)C3)Cc2c1ccc(O)c2O	?	?	-4.8	13µM*	18.3µM*	13.6
Fc1ccccc1OCCCCSc1ncccn1	.	.	27.4*	-6.4%	13.5%	22.2
C/C(=N\NC(=O)c1ccccn1)C12CC3CC(CC(C3)C1)C2	-21.0%	?	31.2*	6.3%	5.2%	53.7*
COc1cc(OC)cc(C(=O)/C=C2\Sc3ccccc3N2C)c1	-5.0%	-12.0%	41.0*	1.6%[46.1 µM]	14.8%[46.1 µM]	42.1*
COc1ccccc1/C=C1\SC(=S)N(CCC(=O)NCCCn2ccnc2)C1=O	.	.	-2.9	.	.	-0.9
COc1cccc(NC(=O)c2oc3ccc(S(=O)(=O)N4CCC5(CC4)OCCO5)cc3c2C)c1	-24.5%	-13.1%	.	.	?	.
COC(=O)C/C=C/[C@@H](C)[C@H](OC)c1ccccc1Br	.	.	.	-10.5%[14.2 µM]	.	.
CCCN1CCC(Oc2cc(Nc3nc(Nc4cccc(F)c4C(N)=O)c4cc[nH]c4n3)c(OC)cc2Cl)CC1	.	.	.	.	12.5µM*	.

Screens (PubChem BioAssay)
